# From PubChem BioAssay (NCI)
# About 83,000 compounds went through this panel and 20% of them were active in at least one assay; those are over-represented in the sample as a whole.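 Single-concentration screen, 48 h exposure, 96-well plates. Endpoint: percent growth. Below 10 = active.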 Values without a mark were called inactive. Calls of active or inactive are those of the source.
# Assays:
# Assay in all cases: NCI-60 one-dose screen, 48 h (100 = growth as untreated, 0 = no growth, -100 = all killed)
# DU-145 prostate = details: 10 µM unless noted
# K-562 leukemia = details: 10 µM unless noted
# MALME-3M melanoma = details: 10 µM unless noted
# MDA-MB-231 breast = details: 10 µM unless noted
# RXF 393 renal = details: 10 µM unless noted
# SF-268 CNS = details: 10 µM unless noted
# SF-295 CNS = details: 10 µM unless noted
# SF-539 CNS = details: 10 µM unless noted
# UACC-257 melanoma = details: 10 µM
# M14 melanoma = details: 10 µM unless noted
# HCT-15 colon = details: 10 µM unless noted
# HT29 colon = details: 10 µM unless noted
# SNB-19 CNS = details: 10 µM unless noted
# U251 CNS = details: 10 µM unless noted
# PC-3 prostate = details: 10 µM unless noted
# SK-MEL-5 melanoma = details: 10 µM unless noted
# UACC-62 melanoma = details: 10 µM unless noted
# LOX IMVI melanoma = details: 10 µM unless noted
# SK-MEL-28 melanoma = details: 10 µM unless noted
SMILES,growth (DU-145 prostate),growth (K-562 leukemia),growth (MALME-3M melanoma),growth (MDA-MB-231 breast) [%],growth (RXF 393 renal),growth (SF-268 CNS),growth (SF-295 CNS),growth (SF-539 CNS),growth (UACC-257 melanoma),growth (M14 melanoma),growth (HCT-15 colon),growth (HT29 colon),growth (SNB-19 CNS),growth (U251 CNS),growth (PC-3 prostate),growth (SK-MEL-5 melanoma),growth (UACC-62 melanoma),growth (LOX IMVI melanoma),growth (SK-MEL-28 melanoma) [%]
Nc1ccc(-c2nnc(SCc3ccc(O)c4ncccc34)o2)cc1,9.69% (active),3.52% (active),-2.77% (active),33.8,-14.8% (active),1.12% (active),-21.6% (active),-14.1% (active),-20.4% (active),-38.8% (active),10.2%,8.36% (active),8.55% (active),-6.47% (active),0.0718% (active),-20.5% (active),-54.4% (active),0.185% (active),10.6
CCOc1c(C#N)c(Nc2ccc(S(N)(=O)=O)cc2)c(C#N)c2nnc(C)n12,109%,110%,99.1%,90.6,132%,99%,105%,97.2%,104%,100%,105%,107%,101%,108%,85.4%,97.8%,91.8%,95.6%,110
O=C(/C=C1\C=CN(CCCCO)c2ccccc21)n1ccc2ccccc21,107%,109%,99.2%,98.5,113%,107%,103%,98.6%,105%,94.6%,107%,109%,94.8%,102%,107%,98.1%,87.6%,114%,108
O=C(NNc1nc2cc(F)ccc2n2cncc12)c1cnccn1,26.6%,23.9%,29.5%,34.1,68.6%,28.3%,0.0659% (active),30.1%,36.5%,0.271% (active),27.9%,33.1%,33.7%,29.8%,44.6%,-11.6% (active),17.5%,13.7%,26
COc1ccc(-c2nnc(SCc3ccc(O)c4ncccc34)n2-c2ccccc2)cc1,24.8%,13.3%,10.6%,30.9,7.27% (active),18.1%,-1.96% (active),4.55% (active),13.6%,-13.5% (active),9.65% (active),59.2%,14.4%,11.2%,20.7%,-11% (active),2.62% (active),-10.9% (active),20.2
O=C(/C=C/c1cn(-c2ccccc2)nc1-c1ccc(Cl)cc1)c1cc2ccccc2oc1=O,63.7%,58.4%,66%,55,95.7%,90.8%,48%,68.4%,93.5%,72.8%,58.9%,62.1%,54.3%,35.1%,53.3%,72%,52.7%,37.3%,93
O=C1[C@H]2Cc3c([nH]c4ccccc34)[C@@H](c3ccc(Cl)cc3)N2C(=O)CN1C1CCN(Cc2c(Cl)cccc2Cl)CC1,90.4%,81.6%,65.8%,53,109%,85.6%,73%,77.7%,102%,84.5%,54.5%,81.8%,94.2%,91.2%,70.8%,90.1%,81.8%,-89% (active),103
CC(C)N=C(N/C(N)=N/c1nc2ccccc2s1)NC(C)C,85.6%,23.1%,75.4%,56.3,51.9%,81.3%,43.8%,52.3%,87.9%,58%,62.5%,31.7%,48.2%,57.6%,64%,62.5%,61.4%,1.73% (active),74.6
CCNC(=O)Oc1ccc(/C(=C(/C)c2ccc(Cl)cc2)c2ccc(OCCN3CCCC3)cc2)cc1,102%,13.5%,63.6%,88.5,66.9%,90.5%,96.8%,76.4%,81.1%,68%,60.5%,19.6%,81.6%,60.1%,82.4%,86.3%,98.3%,49.2%,89
Nc1c(C(=O)c2ccccc2)sc2nc(-c3cnccn3)cc(-c3cccs3)c12,106%,99.4%,104%,92.7,108%,97.8%,105%,95.2%,103%,97.4%,106%,107%,96.5%,104%,100%,103%,87.1%,101%,106
O=C1[C@H]2Cc3c([nH]c4ccccc34)[C@@H](c3c(Cl)cccc3Cl)N2C(=O)CN1C1CCN(Cc2ccccc2)CC1,39.2%,5.96% (active),61.4%,89.3,81.6%,73.8%,106%,93.5%,105%,78.1%,25.5%,9.36% (active),89.6%,50.1%,77.8%,84.6%,72.5%,-31.2% (active),93.1
COc1cc2cc(Oc3ccc(NC(=O)Nc4cc(C(F)(F)F)cc(C(F)(F)F)c4)cc3)c(C)nc2cc1OCCN(C)C,120%,106%,106%,104,112%,106%,103%,100%,103%,107%,103%,120%,103%,107%,110%,102%,93.1%,108%,110
CCNC(=NCCCN(C)C)N/C(N)=N/c1nc2ccccc2s1,99.5%,65.9%,97%,73.6,65.4%,94.8%,92.4%,82.9%,104%,97%,77.4%,69.9%,90.1%,79.3%,80.3%,93.4%,97.6%,73.5%,93.1
CNC(=O)c1cc(Oc2ccc3nc(NC(=O)c4cc(C)cc(C)c4)sc3c2)ccn1,93.5%,50%,87.7%,84.6,69.2%,82.4%,65%,85.6%,89.1%,53.6%,66.9%,86%,81.3%,89.3%,47.9%,77.4%,76.9%,102%,79.9
Oc1ccc(CSc2nnc(-c3ccncc3)o2)c2cccnc12,26%,14.7%,2.27% (active),24.5,7.2% (active),26.3%,3.07% (active),18%,-2.73% (active),25.4%,23%,20.7%,17.6%,15.8%,12.7%,-51.3% (active),18.2%,21.4%,39.7
N/C(=N\OC(=O)CSc1nc2ccccc2s1)c1ccc(Cl)cc1,105%,99.1%,105%,92,122%,96.2%,104%,95.5%,104%,100%,101%,103%,99.4%,96.8%,99.9%,100%,87.8%,99.7%,106
